Source: PubChem BioAssay (several laboratories)
KKLEB tox = reduces viability of KKLEB cystic fibrosis airway cells | AID 602141 | 360,000 tested, 0.36% active | KKLEB CF airway cells viability, ATPlite luminescence, overnight; hits give low values; cells stimulated with P. aeruginosa culture filtrate | activity change (cytotoxicity), % at 5 µM;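 active = corrected activity change at or below -50% at 5 µM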
CF NFkB inh = inhibitors of cystic fibrosis induced NF-kB; KKLEB NF-kB-GFP reporter, PAF-induced, GFP fluorescence overnight; inhibition, % at 5 µM; 360,000 tested, 0.86% active;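 active = at least 50% inhibition at 5 µM, scaled per plate between neutral and stimulator controls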;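 note: PAF is a Pseudomonas aeruginosa culture filtrate used as stimulus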
EBV LMP1 NFkB = reduces LMP1-driven NF-kappaB luciferase signal; LMP1-induced NF-kappaB luciferase reporter cells, luminescence; inhibition, % at 12.5 µM; 350,000 tested, 0.69% active; in the data active = inhibition above about 41%
HIF-2a block = inhibitors of HIF-2a; inhibition, % at 18.8 µM; AID 624352; 360,000 tested, 0.72% active; 786-0 RCC cells HIF-2a reporter, luciferase luminescence, overnight;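 active = inhibition of the luminescence signal of 40% or more relative to plate controls, in a single-dose primary screen at 18.75 µM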
Peg3 prom inh = inhibitors of Peg3 promoter. HeLa PEG-Prom luciferase reporter, luminescence, overnight. inhibition, % at 20 µM. 360,000 tested, 1.7% active. AID 588405;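 active = inhibition of at least 50% at 20 µM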
TRPM1 prom inh = reduces MITF-dependent TRPM1 promoter luciferase signal; SK-MEL-5 TRPM1 promoter luciferase, 24 h; inhibition, % at 12.5 µM; 330,000 tested, 0.83% active;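 active = mean inhibition across replicates of 60% or more, whatever share of single replicates reaches that level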
Hits are given with their value. An excerpt weighted towards active compounds, which were near 3% of everything screened.

How did Cc1cc(Oc2nc3c(C)cccn3c(=O)c2/C=C(\C#N)S(=O)(=O)c2ccccc2)ccc1Cl do in these assays?
KKLEB tox: inactive; CF NFkB inh: inactive; EBV LMP1 NFkB: inactive; HIF-2a block: inactive; Peg3 prom inh: 68; TRPM1 prom inh: inactive

Results for COc1ccc(-c2cn[nH]c2N)c(OC)c1 ?
KKLEB tox: inactive; CF NFkB inh: 64; EBV LMP1 NFkB: inactive; HIF-2a block: inactive; Peg3 prom inh: inactive; TRPM1 prom inh: inactive

Results for COc1cc(/C=N\NC(=O)CNC(=O)C2COc3ccccc3O2)ccc1O (stereo not drawn) ?
KKLEB tox: inactive; CF NFkB inh: inactive; EBV LMP1 NFkB: inactive; HIF-2a block: inactive; Peg3 prom inh: inactive; TRPM1 prom inh: inactive

Results for CNC[C@H](CC1CCCCC1)NC[C@H](CO)NCC1(c2ccccc2)CC1 ?
KKLEB tox: inactive; CF NFkB inh: inactive; EBV LMP1 NFkB: inactive; HIF-2a block: inactive; Peg3 prom inh: inactive; TRPM1 prom inh: 66

How did COC(=O)c1ccccc1NC(=O)CSc1nc2ccsc2c(=O)n1CCCCC(=O)O do in these assays?
KKLEB tox: inactive; CF NFkB inh: inactive; EBV LMP1 NFkB: inactive; HIF-2a block: inactive; Peg3 prom inh: inactive

Results for O=C(NC(=S)Nc1nc2ccccc2s1)c1cccs1 ?
KKLEB tox: -56; CF NFkB inh: inactive; EBV LMP1 NFkB: inactive; HIF-2a block: inactive; Peg3 prom inh: inactive; TRPM1 prom inh: inactive

Results for O=C1/C(=C\c2cccnc2)SC(=S)N1C1CCS(=O)(=O)C1 (stereo not drawn) ?
KKLEB tox: inactive; CF NFkB inh: 66.4; EBV LMP1 NFkB: inactive; HIF-2a block: inactive; Peg3 prom inh: inactive; TRPM1 prom inh: inactive

Results for COc1ccccc1C(=O)Nc1nc(-c2ccc(S(=O)(=O)N3CCOCC3)cc2)cs1 ?
KKLEB tox: inactive; CF NFkB inh: inactive; EBV LMP1 NFkB: inactive; HIF-2a block: inactive; Peg3 prom inh: 95.5; TRPM1 prom inh: 81.5

What do the screens show for `OC(c1cc(C(F)(F)F)nc2c(Cl)cc(Cl)cc12)C1CCCCN1` (stereo not drawn)?
KKLEB tox: inactive; CF NFkB inh: inactive; EBV LMP1 NFkB: inactive; HIF-2a block: inactive; Peg3 prom inh: 109; TRPM1 prom inh: inactive

How did c1ccc2c(NCCc3c[nH]c4ccccc34)c3ccccc3nc2c1 do in these assays?
KKLEB tox: inactive; CF NFkB inh: inactive; EBV LMP1 NFkB: inactive; HIF-2a block: 44; Peg3 prom inh: 99; TRPM1 prom inh: 88

What do the screens show for `CC1(C)CC(N2CCN(Cc3ccccc3)CC2)=CC(=[N+]2CCCCC2)C1`?
KKLEB tox: inactive; CF NFkB inh: inactive; EBV LMP1 NFkB: inactive; HIF-2a block: inactive; Peg3 prom inh: inactive; TRPM1 prom inh: 67.1

How did Cc1ccc(Sc2nc(-c3ccccc3)nnc2C(F)(F)F)cc1 do in these assays?
KKLEB tox: inactive; CF NFkB inh: inactive; EBV LMP1 NFkB: inactive; HIF-2a block: inactive; Peg3 prom inh: 105; TRPM1 prom inh: inactive

How did CCCS(=O)(=O)NC(=O)C1(C)CCN(C(=O)c2ccccc2C(F)(F)F)C1 (stereo not drawn) do in these assays?
KKLEB tox: inactive; CF NFkB inh: inactive; HIF-2a block: inactive; Peg3 prom inh: inactive

Results for FC(F)(F)c1nc(-c2ccncc2)ncc1-c1nnnn1-c1ccccc1 ?
KKLEB tox: inactive; CF NFkB inh: inactive; EBV LMP1 NFkB: inactive; HIF-2a block: inactive; Peg3 prom inh: inactive; TRPM1 prom inh: inactive

Results for CC(=O)c1ccc(OCC(=O)N(C2CCCCC2)C2CCS(=O)(=O)C2)cc1 (stereo not drawn) ?
KKLEB tox: inactive; CF NFkB inh: inactive; EBV LMP1 NFkB: inactive; HIF-2a block: inactive; Peg3 prom inh: inactive; TRPM1 prom inh: inactive

Results for Cc1cnc(C)c(Nc2nc(C(N)CCc3ccccc3)cs2)n1 (stereo not drawn) ?
KKLEB tox: inactive; CF NFkB inh: inactive; HIF-2a block: inactive; Peg3 prom inh: inactive

How did CCOc1ccc(S(=O)(=O)NCCC(=O)N2CCN(C(C)=O)CC2)cc1 do in these assays?
KKLEB tox: inactive; CF NFkB inh: inactive; EBV LMP1 NFkB: inactive; HIF-2a block: inactive; Peg3 prom inh: inactive
